# PubChem BioAssay
# Values joined by “and” are separate entries in the source; they are usually repeats but may differ in a detail not shown here. Equal entries are not always repeated. The list shows a part of the results. Results filed as inconclusive are left out. Active and inactive are the calls of the source.
# Assays:
# [1] = inhibitors of TNFa-induced NFkB p65 translocation, primary screen, imaging, HUVEC, MLSMR starter and 10KST1 sets (AID 438;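 active = inhibition above 20% together with a positive visual image hit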;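 note: compound added about 3h40 before a 20 min TNFalpha stimulation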;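 for inhibition: signal is the nuclear over cytoplasmic p65 intensity ratio per well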); conditions: HUVEC TNFa-induced p65 nuclear translocation; cell count: measured here: nuclei count (cytotoxicity indicator), at 2.08 µM; inhibition: at 2 µM, stronger effect = higher value, 0% TNFa-plus-vehicle, 100% no-TNFa wells
# [2] = reduction of polyQ htt aggregates in cells – imaging, exon1htt(103Q)mCFP cells, high-content imaging, primary screen (AID 483;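 active = visual image review flags a hit and inhibition of aggregation exceeds 20%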;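 note: compound exposure lasted 3 days before fixation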;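 for nuclei count: percent of the per-plate median nuclei count of sample wells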); conditions: exon1htt(103Q)mCFP cell line, aggregate imaging, at 2 µM; inhibition of aggregation: stronger effect = higher value; nuclei count: measured here: cell count, toxicity
# [3] = endothelial E-selectin expression blockers – imaging, HUVEC, immunofluorescence, MLSMR starter and 10KST1 sets, primary screen (AID 487;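 active = visually confirmed hit in the image check and inhibition above 20%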;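 for inhibition: signal is fraction of cell area covered by stained E-selectin grains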;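 for nuclei count: 100% = median nuclei count of all wells on the same plate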); conditions: HUVEC TNFalpha-induced E-selectin immunofluorescence imaging, at 2 µM; inhibition: stronger effect = higher value; nuclei count: measured here: cell number, toxicity
# [4] = Primary imaging screen for DUSP6 inhibitors that restore phospho-Erk in transfected HeLa cells, chemical complementation (AID 609;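 active = compounds giving at least 50% inhibition in the cell-based MKP-3 phosphatase rescue imaging test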;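 for inhibition: phospho-Erk level distribution per well compared with pooled transfected vehicle control wells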); conditions: HeLa MKP-3 transfected, phospho-Erk imaging KS statistic, at 10 µM, cells stimulated with TPA for 15 min
# [5] = molecular target: Dual specificity protein phosphatase 6 (Homo sapiens) (UniProt Q16828); test: as above; conditions: HeLa MKP-3 transfected, phospho-Erk imaging KS statistic; at 10 µM; stronger effect = higher value; cells stimulated with TPA for 15 min
# [6] = molecular target: Voltage-gated potassium channel subunit beta-2 (Rattus norvegicus) (UniProt P62483); test: inhibitors of rat Kvbeta2 reductase activity – biochemical, NADPH fluorescence, primary screen (AID 622;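 active = fluorescence slope higher than the sample average by over 3 SD, cut at about -0.22 in these data, passing the limit was not always enough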;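 note: slope of raw intensity against log time taken from 70 to 1610 s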); conditions: recombinant KvBeta, 4-cyanobenzaldehyde reduction, at 10 µM, stronger effect = higher value
# [7] = molecular target: Voltage-gated potassium channel subunit beta-2 (Rattus norvegicus) (UniProt P62483); test: enhancers of rat Kvbeta2 NADPH turnover – biochemical, NADPH fluorescence, primary screen (AID 623;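 active = NADPH fluorescence slope more negative than the mean of all samples by about 3 SD, 99.7% confidence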;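 note: fluorescence intensity change per second fitted from 20 to 320 s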); conditions: Recombinant KvBeta, NADPH fluorescence decrease slope, 10 min; at 10 µM; stronger effect = lower value
# [8] = molecular target: Alpha-2C adrenergic receptor (Homo sapiens) (UniProt P18825); test: compounds altering alpha2C-coupled GIRK flux – cell-based, HEK293 alpha2C/GIRK1/2, thallium flux, primary screen (AID 624;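 active = fluorescence slope after compound addition differing from the mean of all screened samples at 99.7% confidence, in either direction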;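 note: slope of fluorescence ratio to pre-addition baseline per second over 15 to 24 s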); conditions: thallium flux BTC fluorescence, at 10 µM, actives lie on both sides
# [9] = loss of swimming-algae plug formation – whole organism, Chlamydomonas reinhardtii, WT vs cilia-less mutant, absorbance, 96-well, primary screen (AID 463189); conditions: Chlamydomonas reinhardtii gravitaxis, OD600 absorbance, 2 days; at 10 µM; stronger effect = higher value;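 note: 0% = wild type cc124 cells in DMSO and 100% = ciliumless bld1 mutant cells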
# [10] = blockers of RIG-like receptor reporter activation – cell-based, Sendai virus stimulus, luciferase, 10K MLSCN set, TLR/RLR signaling modifier project, primary screen (AID 602276;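 active = inhibition at or above 50% at 10 µM; inactive = inhibition below 50%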;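 note: firefly luciferase from ISG56 promoter only with Renilla not read in this screen; 0% = Sendai virus plus DMSO and 100% = medium plus DMSO without virus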); conditions: HEK293 RL24 IRF3 luciferase reporter, at 10 µM, stronger effect = higher value
# [11] = TLR3 IRF3 reporter activation blockers – cell-based, poly I:C stimulus, luciferase, 10K MLSCN set, primary screen (AID 602277;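 active = inhibition of the reporter signal at or above 50%; inactive = inhibition below 50%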); conditions: HEK293-TLR3 RL24 IRF3 luciferase reporter, at 10 µM, stronger effect = higher value
# PubChem AID 1714 = conditions: HEK293-KCC2 + bumetanide/ouabain, thallium flux FluoZin2; at 10 µM; stronger effect = higher value
# [12] = molecular target: Solute carrier family 12 member 5 (Homo sapiens) (UniProt Q9H2X9); test: retest of KCC2 transport modulation, ouabain-free – cell-based, HEK293 KCC2, thallium flux, FluoZin2, secondary assay 2, confirmation (AID 1715;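 active = thallium flux slope more than 3 SD above or below the plate's solvent-only control mean, mostly below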;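 note: raw slope with 0.1% DMSO as baseline and bumetanide as block control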); conditions: HEK293-KCC2, thallium flux FluoZin2 fluorescence; at 10 µM; actives lie on both sides; F/F0 rise rate, 10–20 s post-thallium
# [13] = compound effects on native HEK Tl+ uptake – HEK cells, counterscreen 1, counter-screen for KCC2 modulator project, confirmation (AID 1716;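 active = thallium flux rate significantly above the same plate's solvent-only control wells, beyond their mean plus 3 SD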); conditions: HEK293 parental cells, thallium flux FluoZin2, ouabain; at 10 µM; baseline-ratio fluorescence slope, 10–20 s after thallium
# [14] = molecular target: Solute carrier family 12 member 5 (Homo sapiens) (UniProt Q9H2X9); test: modulation of KCC2 thallium flux in HEK cells – cell-based, ouabain, retest, confirmation (AID 1717;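 active = thallium flux slope beyond 3 SD from same-plate DMSO control mean in most replicates, usually higher, sometimes lower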;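 note: slope of initial-normalized fluorescence between seconds 10 and 20 after thallium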); conditions: HEK293-KCC2, thallium flux FluoZin2 fluorescence, at 10 µM, bidirectional: low = inhibitor, high = activator
# [15] = molecular target: Muscarinic acetylcholine receptor M4 (Homo sapiens) (UniProt P08173); test: M4-linked GIRK flux change, two-sided – cell-based, HEK293 M4/GIRK, thallium flux, BTC-AM, M4 allosteric agonist project, primary screen (AID 625;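 active = fluorescence slope after compound addition differing from the mean of all tested samples at 99.7% confidence, mostly higher but some lower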;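 note: thallium influx through GIRK channels coupled to M4 in HEK293 cells with BTC-AM dye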); conditions: at 10 µM, actives lie on both sides
# [16] = inhibitors of larval lipid processing in zebrafish, primary screen, whole organism, PED6 fluorescence, gall bladder and intestine (AID 686;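 active = a full or partial loss of lipid-probe fluorescence in the fish gall bladder, intestine or both, judged by eye; inactive = no fluorescence loss, or compound toxic to the fish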;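 note: larvae 5 to 7 days old with five fish per well; signal comes from phospholipase A2 cleavage of quenched PED6 carried via bile; overnight exposure to compound and PED6 before scoring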); conditions: Zebrafish larvae PED6 lipid processing, fluorescence scoring; screened at 20 µM (by protocol)
# [17] = measured here: cell density z-score
# [18] = measured here: nuclear c-Myc green intensity z-score
# [19] = measured here: nuclear pErk red intensity z-score, stronger effect = higher value
# Alpha-2C adrenergic receptor (Homo sapiens), sequence (P18825 whole entry, looked up): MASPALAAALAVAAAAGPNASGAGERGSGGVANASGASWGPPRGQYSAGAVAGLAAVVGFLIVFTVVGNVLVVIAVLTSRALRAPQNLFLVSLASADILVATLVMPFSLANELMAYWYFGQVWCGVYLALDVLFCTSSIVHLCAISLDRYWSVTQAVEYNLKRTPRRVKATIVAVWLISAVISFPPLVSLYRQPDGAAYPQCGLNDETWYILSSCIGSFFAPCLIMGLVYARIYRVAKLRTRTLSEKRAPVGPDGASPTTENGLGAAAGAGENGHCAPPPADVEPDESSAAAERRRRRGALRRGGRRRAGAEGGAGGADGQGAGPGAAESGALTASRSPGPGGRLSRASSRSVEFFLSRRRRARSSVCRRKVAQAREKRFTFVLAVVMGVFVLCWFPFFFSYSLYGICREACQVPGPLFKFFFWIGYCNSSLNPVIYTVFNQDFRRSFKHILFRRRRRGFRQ
# Voltage-gated potassium channel subunit beta-2 (Rattus norvegicus), sequence (P62483 whole entry, looked up): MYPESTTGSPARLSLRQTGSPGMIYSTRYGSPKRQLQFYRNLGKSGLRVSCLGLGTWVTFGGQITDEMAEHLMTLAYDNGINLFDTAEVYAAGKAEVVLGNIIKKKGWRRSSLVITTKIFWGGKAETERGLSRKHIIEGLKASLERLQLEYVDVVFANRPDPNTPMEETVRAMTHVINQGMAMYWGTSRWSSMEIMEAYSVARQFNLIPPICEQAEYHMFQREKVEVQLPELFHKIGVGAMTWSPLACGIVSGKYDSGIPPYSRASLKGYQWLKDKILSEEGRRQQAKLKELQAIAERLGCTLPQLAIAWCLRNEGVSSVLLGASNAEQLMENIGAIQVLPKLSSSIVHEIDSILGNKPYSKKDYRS
# Dual specificity protein phosphatase 6 (Homo sapiens), sequence (Q16828 whole entry, looked up): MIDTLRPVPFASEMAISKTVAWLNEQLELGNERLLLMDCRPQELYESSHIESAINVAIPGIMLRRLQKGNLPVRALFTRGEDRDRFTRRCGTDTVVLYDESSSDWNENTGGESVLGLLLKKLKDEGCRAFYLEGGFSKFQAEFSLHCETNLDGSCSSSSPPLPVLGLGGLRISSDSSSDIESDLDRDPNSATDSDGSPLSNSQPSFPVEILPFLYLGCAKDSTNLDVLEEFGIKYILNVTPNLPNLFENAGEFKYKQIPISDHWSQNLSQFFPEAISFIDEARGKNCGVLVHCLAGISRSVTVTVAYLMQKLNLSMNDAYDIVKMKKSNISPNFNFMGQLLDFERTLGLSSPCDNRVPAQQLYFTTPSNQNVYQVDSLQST
# Muscarinic acetylcholine receptor M4 (Homo sapiens), sequence (P08173 whole entry, looked up): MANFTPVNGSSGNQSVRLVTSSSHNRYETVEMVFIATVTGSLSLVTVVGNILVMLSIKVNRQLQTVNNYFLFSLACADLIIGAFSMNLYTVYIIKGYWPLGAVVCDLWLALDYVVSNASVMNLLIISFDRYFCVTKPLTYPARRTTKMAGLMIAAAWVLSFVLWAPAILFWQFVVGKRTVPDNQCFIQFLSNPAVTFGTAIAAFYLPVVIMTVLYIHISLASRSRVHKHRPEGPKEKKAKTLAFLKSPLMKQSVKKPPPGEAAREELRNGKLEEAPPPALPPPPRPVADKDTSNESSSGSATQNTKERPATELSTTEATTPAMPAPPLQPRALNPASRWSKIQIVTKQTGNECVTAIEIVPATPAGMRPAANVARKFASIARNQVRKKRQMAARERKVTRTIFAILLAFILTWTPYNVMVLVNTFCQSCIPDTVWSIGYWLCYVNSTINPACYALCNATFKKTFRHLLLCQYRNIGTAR
# Solute carrier family 12 member 5 (Homo sapiens), sequence (Q9H2X9 whole entry, looked up): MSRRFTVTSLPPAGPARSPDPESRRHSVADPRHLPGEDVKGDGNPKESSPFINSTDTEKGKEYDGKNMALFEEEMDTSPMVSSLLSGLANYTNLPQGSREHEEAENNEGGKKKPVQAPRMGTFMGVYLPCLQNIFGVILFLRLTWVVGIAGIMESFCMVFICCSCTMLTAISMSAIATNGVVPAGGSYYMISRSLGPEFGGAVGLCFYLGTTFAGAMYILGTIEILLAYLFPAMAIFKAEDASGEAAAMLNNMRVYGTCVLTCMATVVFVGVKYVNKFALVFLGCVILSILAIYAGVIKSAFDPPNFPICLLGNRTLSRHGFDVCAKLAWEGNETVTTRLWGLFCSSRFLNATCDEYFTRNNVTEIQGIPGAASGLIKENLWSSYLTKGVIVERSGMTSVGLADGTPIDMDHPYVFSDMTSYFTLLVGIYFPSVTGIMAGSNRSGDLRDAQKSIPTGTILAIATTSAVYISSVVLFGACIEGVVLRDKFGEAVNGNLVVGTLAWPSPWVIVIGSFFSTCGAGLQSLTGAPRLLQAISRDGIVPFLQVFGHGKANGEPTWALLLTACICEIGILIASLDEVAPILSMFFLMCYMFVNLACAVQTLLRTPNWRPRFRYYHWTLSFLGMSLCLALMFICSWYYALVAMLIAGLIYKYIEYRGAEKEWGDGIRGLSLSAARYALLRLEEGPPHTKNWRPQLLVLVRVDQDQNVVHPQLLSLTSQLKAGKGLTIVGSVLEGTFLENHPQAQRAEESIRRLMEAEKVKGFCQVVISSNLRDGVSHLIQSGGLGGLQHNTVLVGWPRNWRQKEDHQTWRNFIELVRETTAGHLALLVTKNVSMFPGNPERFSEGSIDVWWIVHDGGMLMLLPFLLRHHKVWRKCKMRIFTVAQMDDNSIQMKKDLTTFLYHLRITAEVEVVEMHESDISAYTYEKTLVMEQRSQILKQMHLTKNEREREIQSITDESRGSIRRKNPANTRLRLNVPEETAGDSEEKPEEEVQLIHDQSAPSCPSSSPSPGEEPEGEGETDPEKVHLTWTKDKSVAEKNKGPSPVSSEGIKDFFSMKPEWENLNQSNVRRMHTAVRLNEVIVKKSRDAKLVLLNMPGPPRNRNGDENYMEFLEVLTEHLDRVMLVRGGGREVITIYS
structure (smiles),measurement,setting,value
C[C@@H]1CCC[C@H](C)N1NC(=O)c1ccc(Cl)c(S(N)(=O)=O)c1,cell count,[1],625
same,inhibition,[1],7.2% (inactive)
same,inhibition of aggregation,[2],0.7% (inactive)
same,nuclei count,[2],108%
same,inhibition,[3],-55.3% (inactive)
same,nuclei count,[3],111%
same,z-score,[4]; [17],-0.0459
same,z-score,[4]; [18],-0.463
same,z-score,[4]; [19],-0.78
same,inhibition,[5],21.2% (inactive)
same,fluorescence slope,[6],-0.465 (inactive)
same,NADPH fluorescence slope,[7],-5.1e-05 (inactive)
same,slope,[8],0.00499 (inactive)
same,inhibition,[9],24.4% (inactive)
same,inhibition,[10],3.39% (inactive)
same,inhibition,[11],20% (inactive)
CC(C)OC(=O)C(C)(C)Oc1ccc(C(=O)c2ccc(Cl)cc2)cc1,cell count,[1],484
same,inhibition,[1],-9% (inactive)
same,inhibition of aggregation,[2],28.8% (inactive)
same,nuclei count,[2],89.5%
same,inhibition,[3],-10.1% (inactive)
same,nuclei count,[3],97.2%
same,z-score,[4]; [17],0.497
same,z-score,[4]; [18],-1.12
same,z-score,[4]; [19],0.95
same,inhibition,[5],-8.38% (inactive)
same,fluorescence slope,[6],-0.446 (inactive)
same,NADPH fluorescence slope,[7],1.6e-05 (inactive)
same,slope,[8],0.00465 (inactive)
same,inhibition,[9],-3.15% (inactive) and 23.4% (inactive)
same,inhibition,[10],-6.93% (inactive)
same,inhibition,[11],18.9% (inactive)
Cc1[nH]n(-c2ccccc2)c(=O)c1N=Nc1ccccc1C(=O)N1CCCCC1,normalized thallium flux,PubChem AID 1714,0.0338 (active)
same,normalized thallium flux,[12],0.03 (inactive)
same,thallium flux rate (normalised fluorescence),[13],0.0142 (active)
same,"raw Tl+ flux slope (below DMSO = inhibition, above = activation)",[14],0.0253 (active)
CCn1cc(C(=O)O)c(=O)c2cc(F)c(N3CCNCC3)nc21,cell count,[1],528
same,inhibition,[1],-1.9% (inactive)
same,inhibition of aggregation,[2],-5% (inactive)
same,nuclei count,[2],88.6%
same,inhibition,[3],-53.3% (inactive)
same,nuclei count,[3],92.8%
same,z-score,[4]; [17],1.02
same,z-score,[4]; [18],-0.267
same,z-score,[4]; [19],-1.93
same,inhibition,[5],7.39% (inactive)
same,fluorescence slope,[6],-0.463 (inactive)
same,NADPH fluorescence slope,[7],-5.7e-05 (inactive)
same,slope,[8],0.00463 (inactive)
same,inhibition,[9],-14% (inactive)
same,inhibition,[10],3% (inactive)
same,inhibition,[11],17.6% (inactive)
Cc1oc2nc(SCCCC(=O)NCCCO)nc(N)c2c1C,cell count,[1],507
same,inhibition,[1],-4.5% (inactive)
same,inhibition of aggregation,[2],21.9% (inactive)
same,nuclei count,[2],90.5%
same,inhibition,[3],-109% (inactive)
same,nuclei count,[3],116%
same,z-score,[4]; [17],0.495
same,z-score,[4]; [18],0.376
same,z-score,[4]; [19],-1.33
same,inhibition,[5],3.56% (inactive)
same,fluorescence slope,[6],-0.522 (inactive)
same,NADPH fluorescence slope,[7],-1.7e-05 (inactive)
same,slope,[8],0.00668 (inactive)
same,inhibition,[9],0.255% (inactive)
same,inhibition,[10],12.9% (inactive)
same,inhibition,[11],12.8% (inactive)
Cc1c(C)c2cc(Cl)c(O)c(CN3CCCCC3)c2oc1=O,cell count,[1],393
same,inhibition,[1],1.3% (inactive)
same,inhibition of aggregation,[2],-11.8% (inactive)
same,nuclei count,[2],100%
same,inhibition,[3],-14.6% (inactive)
same,nuclei count,[3],124%
same,z-score,[4]; [17],0.378
same,z-score,[4]; [18],-1.22
same,z-score,[4]; [19],-0.936
same,inhibition,[5],5.26% (inactive)
same,fluorescence slope,[6],-0.198 (inactive)
same,NADPH fluorescence slope,[7],-2.2e-05 (inactive)
same,slope,[8],0.00419 (inactive)
same,inhibition,[9],20.3% (inactive)
same,inhibition,[10],4.19% (inactive)
same,inhibition,[11],6.59% (inactive)
COCCNC(=O)c1c(N)n(/N=C/c2cccs2)c2nc3ccccc3nc12,cell count,[1],516
same,inhibition,[1],7.2% (inactive)
same,inhibition of aggregation,[2],-25.1% (inactive)
same,nuclei count,[2],108%
same,inhibition,[3],-36.6% (inactive)
same,nuclei count,[3],107%
same,z-score,[4]; [17],0.126
same,z-score,[4]; [18],0.305
same,z-score,[4]; [19],-0.729
same,inhibition,[5],1.75% (inactive)
same,fluorescence slope,[6],-0.287 (inactive)
same,NADPH fluorescence slope,[7],-9.2e-05 (inactive)
same,slope,[8],0.00574 (inactive)
same,inhibition,[9],17.7% (inactive)
same,inhibition,[10],5.03% (inactive)
same,inhibition,[11],-26.9% (inactive)
CCN(CC)CCCN1C(=O)C(=O)/C(=C(/O)c2ccc(C)cc2)C1c1ccccn1 (stereo unspecified),cell count,[1],546
same,inhibition,[1],-2.6% (inactive)
same,inhibition of aggregation,[2],21% (inactive)
same,nuclei count,[2],134%
same,inhibition,[3],-85.1% (inactive)
same,nuclei count,[3],144%
same,z-score,[4]; [17],0.34
same,z-score,[4]; [18],-0.315
same,z-score,[4]; [19],-0.132
same,inhibition,[5],-2.29% (inactive)
same,fluorescence slope,[6],-0.45 (inactive)
same,NADPH fluorescence slope,[7],-3.6e-05 (inactive)
same,slope,[8],0.0052 (inactive)
same,fluorescence slope,[15],0.00497 (inactive)
same,outcome,[16],inactive
same,inhibition,[9],-0.742% (inactive)
same,inhibition,[10],-25.3% (inactive)
same,inhibition,[11],-18.7% (inactive)
CCN(CC)CCN1C(=O)C(O)=C(C(=O)c2ccco2)C1c1ccccn1 (stereo unspecified),cell count,[1],439
same,inhibition,[1],-6.3% (inactive)
same,inhibition of aggregation,[2],16.5% (inactive)
same,nuclei count,[2],89.2%
same,inhibition,[3],-87.6% (inactive)
same,nuclei count,[3],123%
same,z-score,[4]; [17],0.101
same,z-score,[4]; [18],-1.41
same,z-score,[4]; [19],0.388
same,inhibition,[5],3.5% (inactive)
same,fluorescence slope,[6],-0.431 (inactive)
same,NADPH fluorescence slope,[7],-0.000163 (inactive)
same,slope,[8],0.005 (inactive)
same,inhibition,[9],14.9% (inactive)
same,inhibition,[10],15.6% (inactive)
same,inhibition,[11],18.9% (inactive)
C=CCn1c(SCC(=O)c2ccccc2)nnc1-c1ccc2c(c1)OCO2,cell count,[1],728
same,inhibition,[1],-2.4% (inactive)
same,inhibition of aggregation,[2],-1% (inactive)
same,nuclei count,[2],92.4%
same,inhibition,[3],-60.6% (inactive)
same,nuclei count,[3],117%
same,z-score,[4]; [17],0.143
same,z-score,[4]; [18],0.0826
same,z-score,[4]; [19],1.39
same,inhibition,[5],-13.3% (inactive)
same,fluorescence slope,[6],-0.528 (inactive)
same,NADPH fluorescence slope,[7],-3.6e-05 (inactive)
same,slope,[8],0.00455 (inactive)
same,fluorescence slope,[15],0.00674 (inactive)
same,outcome,[16],inactive
same,inhibition,[9],-7.63% (inactive)
same,inhibition,[10],-8.67% (inactive)
same,inhibition,[11],-3.99% (inactive)
CCOc1ccc(C2/C(=C(/O)c3ccc(OC)cc3)C(=O)C(=O)N2c2cc(C)on2)cc1OC (stereo unspecified),cell count,[1],314
same,inhibition,[1],-5.2% (inactive)
same,inhibition of aggregation,[2],2.5% (inactive)
same,nuclei count,[2],87.7%
same,inhibition,[3],-84.6% (inactive)
same,nuclei count,[3],122%
same,z-score,[4]; [17],0.762
same,z-score,[4]; [18],0.679
same,z-score,[4]; [19],-1.01
same,inhibition,[5],-5.26% (inactive)
same,fluorescence slope,[6],-0.434 (inactive)
same,NADPH fluorescence slope,[7],-0.000115 (inactive)
same,slope,[8],0.00335 (inactive)
same,inhibition,[9],-9.21% (inactive)
same,inhibition,[10],-8.23% (inactive)
same,inhibition,[11],-11.7% (inactive)
Cc1cc(/C=N\O)c(C)n1-c1ccncc1,cell count,[1],547
same,inhibition,[1],-1.1% (inactive)
same,inhibition of aggregation,[2],7.2% (inactive)
same,nuclei count,[2],92.6%
same,inhibition,[3],-50.3% (inactive)
same,nuclei count,[3],120%
same,z-score,[4]; [17],-0.413
same,z-score,[4]; [18],0.337
same,z-score,[4]; [19],0.578
same,inhibition,[5],9.82% (inactive)
same,fluorescence slope,[6],-0.47 (inactive)
same,NADPH fluorescence slope,[7],-0.000127 (inactive)
same,slope,[8],0.00523 (inactive)
same,fluorescence slope,[15],0.00493 (inactive)
same,outcome,[16],inactive
same,inhibition,[9],19.4% (inactive)
same,inhibition,[10],20.1% (inactive)
same,inhibition,[11],25.1% (inactive)
